Assay [1] addresses Aryl hydrocarbon receptor (Homo sapiens) (UniProt P35869). Nature of the assay: qHTS assay to identify small molecule that activate the aryl hydrocarbon receptor (AhR) signaling pathway (AID 743085). Further: nearly all actives have a fitted effect of over 15% in size. Further: potency means the concentration at half of the fitted maximal effect.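 On activation: HG2L7.5c1 human HepG2 liver cells with stably integrated DRE-driven firefly reporter; series mostly up to about 70 µM.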 In a few lines: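 AhR agonist activity is inferred from enhanced light output of a DRE-controlled firefly luciferase reporter in HepG2 cells, measured with ONE-Glo following 24 h treatment at 37C.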

A short description of assay [2]: qHTS assay to identify small molecule that activate the aryl hydrocarbon receptor (AhR) signaling pathway - cell viability counter screen (AID 743086). Further: nearly all actives have a fitted effect of over 45% in size. Further: potency means the concentration at half of the fitted maximal effect. The essentials:
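HepG2-AhR-luc (HG2L7.5c1) cells, 4000/well, treated 24 h at 37 C with compound; viability measured as CellTiter-Fluor fluorescence after 30 min in the same wells as the luciferase read.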

The target of assay [3] is Peroxisome proliferator-activated receptor gamma (Homo sapiens) (UniProt P37231). Nature of the assay: qHTS assay to identify small molecule agonists of the peroxisome proliferator-activated receptor gamma (PPARg) signaling pathway (AID 743094; active means well fitted activation curve with a large enough effect in the signal ratio in the repeat runs, not every such curve was filed as active; the % refers to the signal ratio; further: potency means the concentration at half of the fitted maximal effect). In a few lines: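 Beta-lactamase FRET fluorescence was the read-out after a 1 h room-temperature substrate step, following 17 h compound treatment at 37C of HEK293H cells expressing a UAS-driven bla reporter responsive to PPARg.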
Chain of Peroxisome proliferator-activated receptor gamma (Homo sapiens) (P37231 whole entry, looked up): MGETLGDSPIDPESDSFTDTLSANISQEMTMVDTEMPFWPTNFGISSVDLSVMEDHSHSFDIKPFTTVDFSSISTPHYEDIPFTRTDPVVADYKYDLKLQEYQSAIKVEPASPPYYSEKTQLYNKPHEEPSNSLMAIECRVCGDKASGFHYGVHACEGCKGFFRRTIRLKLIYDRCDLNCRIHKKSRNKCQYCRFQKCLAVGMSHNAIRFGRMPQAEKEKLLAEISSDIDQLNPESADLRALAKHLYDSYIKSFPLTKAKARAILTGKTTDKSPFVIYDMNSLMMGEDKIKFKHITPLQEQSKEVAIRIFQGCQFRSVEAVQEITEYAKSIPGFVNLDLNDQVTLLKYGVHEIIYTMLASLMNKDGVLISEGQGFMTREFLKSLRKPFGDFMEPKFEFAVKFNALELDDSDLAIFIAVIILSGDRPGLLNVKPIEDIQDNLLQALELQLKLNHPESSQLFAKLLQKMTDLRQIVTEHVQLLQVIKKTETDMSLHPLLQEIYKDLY

Assay [4] can be described thus: qHTS assay to identify small molecule antagonists of the peroxisome proliferator-activated receptor gamma (PPARg) signaling pathway - cell viability counter screen (AID 743194). Further: nearly all actives have a fitted effect of over 55% in size. Further: potency means the concentration at half of the fitted maximal effect. Conditions: Potency: co-treated with 50 nM rosiglitazone unless noted. In a few lines: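 Cytotoxicity counter screen in PPARg-bla HEK293H cells, same wells as reporter assay. Compounds plus 50 nM rosiglitazone (final) for 17 h at 37 C, then viability read by CellTiter-Glo luminescence.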

A short description of assay [5]: qHTS assay for small molecule activators of the heat shock response signaling pathway - cell viability counter screen (AID 743209). Further: nearly all actives have a fitted effect of over 50% in size. Further: potency means the concentration at half of the fitted maximal effect. In a few lines: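 Luminescence from CellTiter-Glo, added after the beta-lactamase FRET read, gave the viability signal. Cells were HSE-bla HeLa treated with DMSO-dissolved compounds for 5 h at 37 C following overnight plating.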
Assay [6] is described as follows: qHTS assay for small molecule activators of the heat shock response signaling pathway (AID 743210; active means well fitted activation curve with a large enough effect in the signal ratio in the repeat runs, with a control signal flat, not every such curve was filed as active; the % refers to the signal ratio; further: series mostly up to about 63 µM). In a few lines: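 HSE-bla HeLa cells (beta-lactamase reporter under heat shock response elements), plated overnight, then exposed to compounds 5 h at 37 C; LiveBLAzer B/G FRET substrate added, 2.5 h at room temperature, fluorescence intensity read.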
The nature of assay [7]: qHTS assay to identify small molecule agonists of the peroxisome proliferator-activated receptor delta (PPARd) signaling pathway - cell viability counter screen (AID 743211). Further: nearly all actives have a fitted effect of over 55% in size. Further: potency means the concentration at half of the fitted maximal effect. The essentials:
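qHTS cell viability: PPARd-bla HEK293H; 17 h cpd, 37C; CellTiter-Glo, luminescence at 30 min RT.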

The target in assay [8] is Peroxisome proliferator-activated receptor gamma (Homo sapiens) (UniProt P37231). As to the kind of experiment: qHTS assay to identify small molecule antagonists of the peroxisome proliferator-activated receptor gamma (PPARg) signaling pathway (AID 743191; calls by dose curve; further: nearly all actives have a fitted effect of over 30% in size; further: potency means the concentration at half of the fitted maximal effect). In a few lines: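 GeneBLAzer PPARg UAS-bla HEK293H cells, 5 h post-plating, exposed to compounds 17 h at 37C. LiveBLAzer B/G FRET substrate added for 1 h at room temperature; beta-lactamase reporter read by fluorescence intensity.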

A short description of assay [9]: qHTS assay for small molecule agonists of the antioxidant response element (ARE) signaling pathway (AID 743202; active means well fitted activation curve with a large enough effect in the signal ratio in the repeat runs, not every such curve was filed as active; the % refers to the signal ratio). In a few lines:
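ARE-bla HepG2 cells (beta-lactamase reporter under the antioxidant response element), plated 5 hours, then exposed to compounds 16 hours at 37 C. LiveBLAzer B/G FRET substrate added for 2 hours at room temperature; fluorescence intensity read.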

Assay [10] in a line: qHTS assay for small molecule agonists of the antioxidant response element (ARE) signaling pathway - cell viability counter screen (AID 743203; calls by dose curve; further: nearly all actives have a fitted effect of over 55% in size; further: potency means the concentration at half of the fitted maximal effect). In a few lines:
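HepG2 cells carrying ARE-driven beta-lactamase; 2,000 cells/well; 5 hrs plating; compound pinned from DMSO; 16 hrs 37C/5% CO2; CellTiter-Glo added; 30 min RT; luminescence.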

Structures are written as SMILES. Several values for one entry are separate records, joined by “and”; a condition that tells them apart may be missing. Equal entries are not always repeated. Records with an inconclusive call do not appear. The source holds several records for some structures; these can differ, active in one and inactive in another. Activity calls are given as the source filed them. Unless noted, the call rests on the fitted dose curve; in most records, active means well fitted curve in the direction sought with a large enough effect in the repeat runs; inconclusive means weak or mixed curves; inactive means no such curve, though single readings can be large; an effect the other way counts as inactive or inconclusive.

This is an account of results in PubChem BioAssay (Tox21).

Chain of Aryl hydrocarbon receptor (Homo sapiens) (P35869 whole entry, looked up): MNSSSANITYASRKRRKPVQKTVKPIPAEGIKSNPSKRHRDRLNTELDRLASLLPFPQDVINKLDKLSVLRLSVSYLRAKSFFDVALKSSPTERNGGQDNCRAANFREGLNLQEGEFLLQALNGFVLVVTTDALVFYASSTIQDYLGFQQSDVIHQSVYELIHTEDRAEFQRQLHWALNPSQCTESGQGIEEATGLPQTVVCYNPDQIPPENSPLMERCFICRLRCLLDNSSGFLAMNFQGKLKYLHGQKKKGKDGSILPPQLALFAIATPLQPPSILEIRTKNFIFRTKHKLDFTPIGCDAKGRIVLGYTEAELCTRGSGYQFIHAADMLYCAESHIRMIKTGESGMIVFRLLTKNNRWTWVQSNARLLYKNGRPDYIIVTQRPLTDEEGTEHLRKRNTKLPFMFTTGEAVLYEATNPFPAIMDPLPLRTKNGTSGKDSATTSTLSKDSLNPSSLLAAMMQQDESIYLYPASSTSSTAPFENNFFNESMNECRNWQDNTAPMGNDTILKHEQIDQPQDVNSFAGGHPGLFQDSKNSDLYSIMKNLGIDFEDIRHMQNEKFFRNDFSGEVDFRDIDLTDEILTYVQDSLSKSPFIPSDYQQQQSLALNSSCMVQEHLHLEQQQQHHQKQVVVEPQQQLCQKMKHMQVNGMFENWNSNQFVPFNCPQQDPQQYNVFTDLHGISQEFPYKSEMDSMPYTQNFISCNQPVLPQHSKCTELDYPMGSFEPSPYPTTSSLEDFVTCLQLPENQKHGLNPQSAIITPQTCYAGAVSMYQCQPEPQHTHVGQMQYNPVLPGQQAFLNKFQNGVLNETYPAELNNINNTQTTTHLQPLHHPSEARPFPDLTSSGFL

Regarding `C[C@]12CC[C@H]3[C@@H](CCC4=CC(=O)CC[C@@]43C)[C@@H]1CC[C@@H]2O`, the Potency result in [1], in assay [2], in assay [3], in assay [4], in assay [5] and in [6] was “inactive” each time. Moreover, in assay [7], the Potency entry was “inactive”.

As for `ClC(Cl)=C(c1ccc(Cl)cc1)c1ccc(Cl)cc1`, the Potency entry in [1], in assay [2], in assay [3] and in assay [4] was “inactive” each time. In addition, the Potency in assay [5] was 50.2 µM (active) and 17.4 µM (active); in [7], 24.5 µM (active).

With `CCN`, the Potency result in assay [1], in assay [2], in assay [3], in assay [8], in assay [4] and in [9] was “inactive” each time. In addition, the Potency result in assay [5] and in assay [7] was “inactive” each time.

Take `O=c1[nH]c2ccccc2n1C1CCN(CCCC(c2ccc(F)cc2)c2ccc(F)cc2)CC1`: the Potency entry in [1], in assay [2] and in assay [3] was “inactive” throughout. For the same compound, the Potency is 34.7 µM (active) in assay [8]; 24.5 µM [setting not given] (active) in [4]; 24.5 µM (active) and 13.3 µM (active) in assay [5]; 24.5 µM (active) and 29.8 µM (active) in [7].

`Oc1ccc(C(c2ccc(O)cc2)(C(F)(F)F)C(F)(F)F)cc1`: the Potency was 6.86 µM (active) in [1]; 43.6 µM (active) in assay [4]; “inactive and 54.9 µM (active)” in assay [7]. Also, the Potency entry in assay [2], in assay [3], in [5] and in assay [6] was “inactive” in each case.

With `C[C@]12CC[C@@H]3c4ccc(OC(=O)N(CCCl)CCCl)cc4CC[C@H]3[C@@H]1CC[C@@H]2O`, the Potency entry in assay [1], in assay [2], in assay [3], in assay [4], in assay [6] and in [7] was “inactive” each time.

With `BrC(Br)Br`, the Potency entry in [1], in assay [2], in assay [3], in [4], in assay [9] and in assay [10] was “inactive” throughout. For the same compound, the Potency result in assay [5], in assay [6] and in [7] was “inactive” throughout.

As for `CC(C)OC(=S)S`, the Potency entry in assay [1], in [2], in assay [3], in [8], in assay [4] and in [10] was “inactive” throughout. Also, the Potency entry in assay [5] and in assay [7] was “inactive” throughout.

Regarding `ClC1=C(Cl)[C@]2(Cl)[C@@H]3[C@@H]4C[C@@H]([C@H]5O[C@@H]45)[C@@H]3[C@@]1(Cl)C2(Cl)Cl`, the Potency entry in [1], in assay [2] and in assay [3] was “inactive” each time. The Potency in assay [4] was 43.6 µM (active); in assay [10], 54.5 µM (active); in [5] it was 48.9 µM (active); in assay [7] it was 49 µM (active).

For `N#CNC#N`, the Potency result in assay [1], in assay [2], in [3], in [8], in assay [4] and in [9] was “inactive” each time. Also, the Potency entry in [5], in assay [6] and in [7] was “inactive” in each case.

`CCCCN(CCCC)C(=S)[S-].CCCCN(CCCC)C(=S)[S-].[Zn+2]`: the Potency result in assay [1], in assay [2] and in assay [5] was “inactive” each time. Moreover, the Potency entry in assay [3] was “inactive and 30.9 µM (active)”; in [4], 5.49 µM (active); in [7], 6.16 µM (active).

In the case of `COc1cccc(C(=O)CCN[C@@H](C)[C@H](O)c2ccccc2)c1`, the Potency entry in assay [1], in assay [2], in assay [3], in assay [8] and in assay [4] was “inactive” each time.

In the case of `N#CCCSCCC#N`, the Potency entry in assay [1], in assay [2], in assay [3], in assay [8], in assay [4] and in [9] was “inactive” each time. Also, the Potency result in assay [5], in assay [6] and in [7] was “inactive” in each case.

Take `Clc1ccc(C(c2ccc(Cl)cc2)C(Cl)(Cl)Cl)cc1`: the Potency entry in assay [1], in [2], in assay [3], in [8] and in assay [6] was “inactive” in each case. For the same compound, the Potency is 48.9 µM (active) and inactive in assay [10]; 55.3 µM (active) and 54.9 µM (active) and inactive in assay [5]; 49.3 µM (active) and 38.9 µM (active) in assay [7].

For `CC(C)CCCCCCCOP(=O)(Oc1ccccc1)Oc1ccccc1`, the Potency result in assay [1], in assay [2], in assay [3], in assay [4], in assay [10] and in assay [5] was “inactive” in each case. The Potency result in assay [6] was “inactive”. Moreover, the Potency in assay [7] is 27.7 µM (active).

`CC(C)(C)c1cc([N+](=O)[O-])cc(C(C)(C)C)c1O`: the Potency result in assay [1], in [2], in [3], in assay [8], in [9] and in assay [5] was “inactive” in each case. Also, the Potency result in assay [6] is “inactive”. Moreover, the Potency in assay [4] is 6.16 µM (active).

`CNC(C)Cc1ccc2c(c1)OCO2` (stereo unspecified): the Potency result in [1], in assay [2], in [3], in assay [8], in assay [4] and in assay [9] was “inactive” in each case.

In the case of `Clc1ccc(CSC(Cn2ccnc2)c2ccc(Cl)cc2Cl)cc1` (stereo unspecified), the Potency entry in [1], in [2] and in assay [3] was “inactive” throughout. Besides, the Potency was 29.8 µM (active) in assay [4], 29.8 µM (active) in assay [10], 29.8 µM (active) in assay [5] and 33.5 µM (active) in assay [7].

Turning to `ClC(Cl)=C(Cl)Cl`, the Potency result in assay [1], in assay [2], in assay [3], in assay [4], in [9] and in assay [10] was “inactive” throughout. In addition, the Potency result in [5], in assay [6] and in assay [7] was “inactive” each time.

Turning to `CN(C)CCc1c[nH]c2cccc(O)c12`, the Potency entry in assay [1], in assay [2], in [3], in assay [8], in assay [4] and in assay [10] was “inactive” each time. For the same compound, the Potency result in assay [5] and in assay [7] was “inactive” in each case.

On to `Clc1ccc(COC(Cn2ccnc2)c2ccc(Cl)cc2Cl)cc1` (stereo unspecified), for which the Potency result in assay [1] and in assay [3] was “inactive” in each case. Further, the Potency is 15.3 µM (active) in assay [2]; 20.4 µM (active) and 19.4 µM (active) and 29.8 µM (active) in assay [4]; 25.5 µM (active) and 19.3 µM (active) and 33.5 µM (active) in assay [10]; 36.3 µM (active) and 12.3 µM (active) in assay [5]; 16.2 µM (active) and 17.3 µM (active) and 21.1 µM (active) in [7].

With `ClC1=C(Cl)C2(Cl)C3C(Cl)C=CC3C1(Cl)C2(Cl)Cl` (stereo unspecified), the Potency entry in assay [1], in [2] and in [3] was “inactive” in each case. Also, the Potency in [4] was 55.2 µM (active) and 24.5 µM (active); in [10], 61.1 µM (active); in [7], 38.9 µM (active).
